{"source": "PubChem BioAssay AID2315", "about": "(National Center for Advancing Translational Sciences (NCATS), 2010)", "note": "Among all 290,000 compounds or so, about 27,000 (9.3%) were called active. This is one part of a sample in which actives are shown more often than they occur. Cut-off read from the data, not from the text of the source: active = inhibition mostly above about 28% (no sharp cut-off); inactive = mostly below about 43%. Where a SMILES comes first, the peptide text is derived from it. [ ]: non-standard residue; d: D form. The star is where a group is joined. PhAc = O=C(Cc1ccccc1)*", "data": [{"assay": "A qHTS for Small Molecule Inhibitors of Shiga Toxin; note: 0% is about no effect", "settings": "Vero cells, Shiga toxin protein synthesis inhibition reporter; at 38.7 µM, hits give high values", "values": [{"smiles": "O=C(NCCc1ccccn1)c1nc(Cn2cc([N+](=O)[O-])cn2)no1", "inhibition": "-5.12% (inactive)"}, {"smiles": "CN(C)c1ccc(-n2cccc2/C=N/n2cnnc2)cc1", "inhibition": "61% (active)"}, {"smiles": "O=C(Nc1cccc(F)c1)NC1CCCCCCC1", "inhibition": "159% (active)"}, {"smiles": "COc1cccc(NC(=O)N2CCC(NC(=O)C(Cc3cccc(C)c3)NC(C)=O)CC2)c1", "note": "(configuration not stated)", "inhibition": "1.56% (inactive)"}, {"smiles": "Cc1nc2ccccc2n1CC(O)c1ccccc1", "note": "(configuration not stated)", "inhibition": "-2.2% (inactive)"}, {"smiles": "CCc1ccc(NC(=O)NC(C)c2ccc3c(c2)OCO3)cc1", "note": "(configuration not stated)", "inhibition": "-6.59% (inactive)"}, {"smiles": "C=C(C)CSc1nnc(-c2ccc(C)cc2)n1N", "inhibition": "130% (active)"}, {"smiles": "Cc1ccc(N(C(=O)Cc2cccs2)C(C(=O)NCC2CCCO2)c2ccncc2)cc1", "note": "(configuration not stated)", "inhibition": "59.4% (active)"}, {"smiles": "CN1CCN(c2ccc(NC(=O)c3ccccc3)cc2)CC1", "inhibition": "47.5% (active)"}, {"smiles": "O=C(Nc1ccn(Cc2ccccc2F)n1)c1ccc(COc2ccc(Cl)cc2Cl)o1", "inhibition": "21.8% (inactive)"}, {"smiles": "CCn1c(SCC(=O)Nc2nccs2)nnc1-c1ccco1", "inhibition": "-6.37% (inactive)"}, {"smiles": "O=C(O)C1CCCCC1C(=O)N1CCN(S(=O)(=O)c2ccc(F)cc2)CC1", "note": "(configuration not stated)", "inhibition": "-21.1% (inactive)"}, {"smiles": "CCCCC(=O)Nc1ccccc1N1CCN(c2ccc(F)cc2)CC1", "inhibition": "-8.03% (inactive)"}, {"smiles": "O=C(Nc1ccn(Cc2ccccc2)n1)c1n[nH]c([N+](=O)[O-])c1Cl", "inhibition": "16.1% (inactive)"}, {"smiles": "CC1CC(C)CN(CCOc2cccc3ccccc23)C1", "note": "(configuration not stated)", "inhibition": "-12.3% (inactive)"}, {"smiles": "O=C(Nc1c2c(nn1-c1cccc(Cl)c1)CS(=O)(=O)C2)c1cccs1", "inhibition": "2.33% (inactive)"}, {"smiles": "COc1ccc(C2=NN(C(=O)c3ccccc3C(=O)O)C(c3ccccc3O)C2)cc1", "note": "(configuration not stated)", "inhibition": "162% (active)"}, {"smiles": "COc1ccc(C(=O)CC(=O)C(=O)Nc2cc([N+](=O)[O-])ccc2OC)cc1", "inhibition": "-3.5% (inactive)"}, {"smiles": "O=C(Nc1ccc(NC(=O)c2ccco2)c(Cl)c1)c1cccc([N+](=O)[O-])c1", "inhibition": "15.6% (inactive)"}, {"smiles": "N#Cc1ccc(-c2ccc(F)cc2)nc1Sc1ccccc1", "inhibition": "-10% (inactive)"}, {"smiles": "CN1CCN(S(=O)(=O)c2cccc(C(=O)O)c2)CC1", "inhibition": "24% (inactive)"}, {"smiles": "S=c1[nH]nc(-c2cc(-c3ccccc3)n[nH]2)n1/N=C/c1c2ccccc2cc2ccccc12", "inhibition": "-4.79% (inactive)"}, {"smiles": "CN1CCN(c2ccc(S(=O)(=O)N3CCCCC3)cc2NC(=O)Cc2ccccc2F)CC1", "inhibition": "-8% (inactive)"}, {"smiles": "CC(=O)Nc1ccc(C(=O)OCC(=O)Nc2ccc([N+](=O)[O-])cc2C(F)(F)F)cc1", "inhibition": "14.6% (inactive)"}, {"smiles": "CC(C)(C)C(=O)CSc1nc2ccccc2o1", "inhibition": "113% (active)"}, {"smiles": "CCOc1ccc(OCCSc2nc3ccccc3n2CC(=O)O)cc1", "inhibition": "1.74% (inactive)"}, {"smiles": "CSCc1cc(N(C)C)nc(SCc2ccc(Cl)cc2Cl)n1", "inhibition": "-20.3% (inactive)"}, {"smiles": "O=C(Cn1c(NCCO)nc2ccccc21)c1ccc(Cl)cc1Cl", "inhibition": "-8.74% (inactive)"}, {"smiles": "Cc1nn(C(C)C(=O)N2CCOCC2)c(=O)c2nn(-c3ccccc3)c(C)c12", "note": "(configuration not stated)", "inhibition": "-9.86% (inactive)"}, {"smiles": "Cc1cc(-c2csc(N)n2)c(C)n1Cc1ccccc1", "inhibition": "28.2% (active)"}, {"smiles": "CC(C)C[C@@H](NC(=O)[C@H]1CCCN1C(=O)Cc1ccccc1)C(N)=O", "note": "(PhAc-[dP]-[dL]-NH2)", "inhibition": "6.07% (inactive)"}, {"smiles": "COc1ccc(S(=O)(=O)N/N=C\\c2ccc(OC)c(COc3ccc(C)cc3[N+](=O)[O-])c2)cc1", "inhibition": "-12.5% (inactive)"}, {"smiles": "Cc1ccc(-n2nc3c(=O)n(C(C)C(=O)NCc4ccc5c(c4)OCO5)nc(C)c3c2C)cc1", "note": "(configuration not stated)", "inhibition": "-4.41% (inactive)"}, {"smiles": "c1ccc(-c2cn3cccnc3n2)cc1", "inhibition": "58.5% (active)"}, {"smiles": "CCN1CCC(=NNC(=O)c2ccc(C)c([N+](=O)[O-])c2)CC1", "inhibition": "14.2% (inactive)"}, {"smiles": "Cc1cc(CN(C)C(=O)c2cc(COc3ccc(C)c(C)c3)on2)n[nH]1", "inhibition": "59.9% (active)"}, {"smiles": "Cc1nc(N)sc1N=Nc1c(C)n(C)n(-c2ccccc2)c1=O", "inhibition": "2.84% (inactive)"}, {"smiles": "COc1cccc(NC(=O)c2ccc(S(=O)(=O)N(C)C)cc2)c1", "inhibition": "70.6% (inactive)"}, {"smiles": "Cc1cccc(NC(=O)c2ccc(OCC(=O)NCc3ccccc3)cc2)c1C", "inhibition": "-9.42% (inactive)"}, {"smiles": "COc1ccc2c(c1)C=CC1(O2)N(CCO)c2ccccc2C1(C)C", "note": "(configuration not stated)", "inhibition": "40.8% (active)"}, {"smiles": "CCCCNC(=S)NNC(=O)c1cc(C)on1", "inhibition": "6.4% (inactive)"}, {"smiles": "CCOC(=O)N1CCN(C(=O)C2CCN(S(=O)(=O)c3cc(Cl)ccc3OCC)CC2)CC1", "inhibition": "-12.3% (inactive)"}, {"smiles": "O=C(OCc1ccc(Br)cc1)c1cccc(-c2nnc(-c3ccccc3)o2)c1", "inhibition": "31.1% (inactive)"}, {"smiles": "Cc1ccc2nc(-c3ccc(SCC(=O)Nc4cc(C)on4)nc3)[nH]c2c1", "inhibition": "71.3% (active)"}, {"smiles": "C=CCOc1cccc(CNCc2cccnc2)c1", "inhibition": "29% (inactive)"}, {"smiles": "COc1cc(CCC(=O)N2CCN(c3ccccc3Cl)CC2)cc(OC)c1OC", "inhibition": "-6.24% (inactive)"}, {"smiles": "CCn1c(SCC(=O)NC2CC2)nnc1-c1ccccn1", "inhibition": "-11.7% (inactive)"}, {"smiles": "COc1ccc(/C(N)=N/OC(=O)Oc2ccccc2)cc1", "inhibition": "-9.52% (inactive)"}, {"smiles": "O=C(Nc1ccccc1Cl)Nc1cccc2cccnc12", "inhibition": "40.9% (active)"}, {"smiles": "COc1ccc(NC(=O)c2cn(-c3ccccc3)nc2SC)cc1", "inhibition": "43.3% (active)"}, {"smiles": "COc1cccc(Nc2ncccc2C(=O)O)c1", "inhibition": "96.7% (active)"}, {"smiles": "Cc1cc2ncn(CCCCOc3ccccc3)c2cc1C", "inhibition": "-3.93% (inactive)"}, {"smiles": "CCn1c(SCC(=O)Nc2nc3ccc(OC)cc3s2)nnc1-c1ccoc1C", "inhibition": "56.7% (inactive)"}, {"smiles": "CC(=O)N1CCN(CC(=O)Nc2ccc(C)c(F)c2)CC1", "inhibition": "-1.77% (inactive)"}, {"smiles": "COC(=O)c1ccc(COc2ccc(C#N)cc2)o1", "inhibition": "-6.04% (inactive)"}, {"smiles": "COc1ccc(S(=O)(=O)Nc2c(C)n(C)n(-c3ccccc3)c2=O)cc1", "inhibition": "1.34% (inactive)"}, {"smiles": "C=CCc1cc(C)ccc1OCCCn1ccnc1", "inhibition": "-4.77% (inactive)"}, {"smiles": "O=C(Nc1ccccc1Cl)NC1(C(=O)N2CCOCC2)CCCCC1", "inhibition": "3.21% (inactive)"}, {"smiles": "Cn1c(=NC(=O)c2cnccn2)sc2ccccc21", "inhibition": "48.7% (active)"}, {"smiles": "Cc1ccc(S(=O)(=O)N2CC(C)N(S(C)(=O)=O)C2)cc1", "note": "(configuration not stated)", "inhibition": "-4.24% (inactive)"}, {"smiles": "CC(C)C(C)NC(=O)COc1nc2ccccc2nc1N(C)C1CCCCC1", "note": "(configuration not stated)", "inhibition": "-16.3% (inactive)"}, {"smiles": "Cc1c(OC(C)C(=O)NCC2CCC(C(=O)O)CC2)ccc2c1oc(=O)c1ccccc12", "note": "(configuration not stated)", "inhibition": "-3.63% (inactive)"}]}]}
